# Laboratory results: ChEMBL document CHEMBL1157539, “Thousands of chemical starting points for antimalarial lead identification” (Nature, 2010)
# Test system: Plasmodium falciparum
# Assay: GSK_TCMDC: Inhibition of Plasmodium falciparum 3D7 in whole red blood cells, using parasite LDH activity as an index of growth. Test compounds present at 2uM
# Assay type: functional
row,SMILES,Inhibition
1,Cc1cccc2nc(-c3cccc(-c4ccc(NC(=O)C(C)C(=O)NC(C)C)cc4)c3)[nH]c12 (centres undefined),85%
2,Cc1ccc(C(=O)Nc2ccc(OC3CCN(CCC(C)C)C3)c(Cl)c2)cc1.O=C(O)C(F)(F)F (centres undefined),83%
3,CC(C)(C)C(=O)Nc1ccc(C(=O)Nc2cccc(-c3nc4ccccc4[nH]3)c2)cc1,96%
4,Cc1ccc(NC(=O)c2ccc(CN3CCCN(Cc4cccc(C#N)c4)CC3)cc2)cc1F.O=C(O)C(F)(F)F,98%
5,CCN(CC)CC(O)CNc1c2ccc([N+](=O)[O-])cc2nc2cc(OC)c(OC)cc12.Cl (centres undefined),100%
6,COc1ccccc1OCCN(CC(O)COc1cccc2[nH]c3ccccc3c12)CC(O)COc1cccc2[nH]c3ccccc3c12 (centres undefined),97%
7,CCCCCN1CCC(NS(=O)(=O)c2cccc(C(=O)Nc3ccc(Cl)cc3)c2)CC1.O=C(O)C(F)(F)F,88%
8,Cl.Oc1ccc(Nc2nc(N3CCCC3)c3ccccc3n2)cc1,100%
9,O=C(NCCCCCN1CCC(c2c[nH]c3ccccc23)CC1)c1ccc(Cl)c(Cl)c1,85%
10,O=S(=O)(Nc1ccc(CCN2CCCCC2CCN2CCCC2)cc1)c1cccc2cccnc12 (centres undefined),100%
11,CCOc1ccc2c(=NN=Cc3ccccn3)cc(C)[nH]c2c1,98%
12,Cc1cccc(C(O)CNc2ccnc(Nc3cccc(-c4csc(C)n4)c3)n2)c1 (centres undefined),99%
13,O=C(/C=C/c1ccc(Cl)c(Cl)c1)NCCCCCN1CCC(C(=O)Nc2ccc(F)c(Cl)c2)CC1,100%
14,CCN1CCCC(Nc2ccnc3cc4ccccc4cc23)C1 (centres undefined),100%
